Test results from publication PMC4336329 (PLoS ONE, 2015).
Out of some 310,000 compounds screened, about 14,000 (4.5%) showed an effect of 50% or more. Effects have a minus sign here. The list comes from a sample in which strong results are over-represented; it also holds similar structures and randomly drawn compounds.

target: human ether-à-go-go-related gene (hERG) potassium channel (human, UniProt Q12809); test: primary screen, population patch clamp on CHO cells stably expressing hERG; higher = less effect of the substance
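Note: peak tail current of the secondary pulse compared with the same well before compound.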

human ether-à-go-go-related gene (hERG) potassium channel, sequence (Q12809 whole entry, looked up): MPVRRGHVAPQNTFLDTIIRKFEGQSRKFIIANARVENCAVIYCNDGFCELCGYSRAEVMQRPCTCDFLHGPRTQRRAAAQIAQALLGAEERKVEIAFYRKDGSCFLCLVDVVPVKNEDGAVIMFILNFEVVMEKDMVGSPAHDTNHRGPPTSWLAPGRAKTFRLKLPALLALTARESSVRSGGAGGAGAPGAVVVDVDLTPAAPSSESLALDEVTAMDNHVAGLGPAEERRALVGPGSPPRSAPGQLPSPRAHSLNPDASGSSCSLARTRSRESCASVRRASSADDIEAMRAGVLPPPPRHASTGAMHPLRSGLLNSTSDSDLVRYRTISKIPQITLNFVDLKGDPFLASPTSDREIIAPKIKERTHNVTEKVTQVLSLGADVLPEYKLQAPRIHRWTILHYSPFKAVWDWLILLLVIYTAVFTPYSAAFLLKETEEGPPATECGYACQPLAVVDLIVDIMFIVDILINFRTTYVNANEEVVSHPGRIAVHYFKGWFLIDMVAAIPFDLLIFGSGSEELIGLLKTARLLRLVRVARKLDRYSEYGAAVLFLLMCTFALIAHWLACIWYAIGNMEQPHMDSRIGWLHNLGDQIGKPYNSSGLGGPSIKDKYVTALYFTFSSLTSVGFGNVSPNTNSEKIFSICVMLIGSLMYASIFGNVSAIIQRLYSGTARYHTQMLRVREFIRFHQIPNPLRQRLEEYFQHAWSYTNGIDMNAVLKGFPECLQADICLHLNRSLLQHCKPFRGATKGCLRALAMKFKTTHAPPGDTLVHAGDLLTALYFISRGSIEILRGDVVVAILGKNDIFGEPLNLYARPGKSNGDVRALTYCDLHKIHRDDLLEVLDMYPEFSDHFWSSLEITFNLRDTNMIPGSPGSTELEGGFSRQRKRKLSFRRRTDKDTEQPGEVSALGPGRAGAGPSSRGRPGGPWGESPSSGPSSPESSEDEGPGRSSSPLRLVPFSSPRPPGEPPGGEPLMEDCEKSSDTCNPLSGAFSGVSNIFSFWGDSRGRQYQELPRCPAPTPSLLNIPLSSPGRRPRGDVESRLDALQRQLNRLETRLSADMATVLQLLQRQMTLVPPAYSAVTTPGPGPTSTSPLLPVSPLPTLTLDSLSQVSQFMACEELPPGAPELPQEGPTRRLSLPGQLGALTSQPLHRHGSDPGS

SMILES | hERG current change (%, negative = inhibition) at 10uM [%]
CCN1/C(=C/C=C/c2oc3ccc(-c4ccccc4)cc3[n+]2CC)Oc2ccc(-c3ccccc3)cc21.CCOS(=O)(=O)[O-] | -2.14
CC(C)Nc1ccc(Nc2ccccc2)cc1 | -0.32
COc1cnc(-c2ccccn2)nc1Oc1ccc(C(C)(C)C)cc1 | -2.72
CCOc1ccc(C(=O)Nc2nc(C)cc(C)n2)cc1[N+](=O)[O-] | -49.6
COc1ccc(NS(=O)(=O)c2ccc(NS(=O)(=O)c3cccs3)cc2)cc1 | 11.8
CSc1ccccc1NC(=O)CN(C)C(C)C(=O)Nc1ccc(C#N)cc1 (stereo not shown) | -63.1
Cc1ccc(-c2cc3nc(-c4ccc(Br)cc4)cc(N)n3n2)cc1 | -8.51
CC1(c2ccccc2)CC(C)(C)N2C(=O)/C(=C3\SC(=S)NC3=O)c3cccc1c32 (stereo not shown) | -0.561
O=C(CSc1n[nH]c(=O)n1-c1ccc2c(c1)OCCO2)Nc1ccccc1 | 13
CCC(C)NCCCOc1ccc([N+](=O)[O-])cc1.O=C(O)C(=O)O (stereo not shown) | -74.7
CCCNC(=O)c1cccc(S(=O)(=O)N2CC3(C)CC2CC(C)(C)C3)c1 (stereo not shown) | -57.6
CCCCCCC1CC(/C(C)=N\NC(N)=O)OC1=O (stereo not shown) | -53
CN(C)CCO[C@@H](c1ccc(Cl)cc1)c1ccccn1.O=C(O)/C=C\C(=O)O | -29.5
CCOc1cccc(CN2CCC(n3nccc3NC(=O)CCCc3ccccc3)CC2)c1 | -27.5
Cl.Nc1nc(N2CCN(C(=O)c3ccco3)CC2)nc2ccc(Br)cc12 | -59.5
C#CCOc1ccc(/C=C2/C(=O)ON=C2C)cc1Cl | 10.9
CCn1c(=O)c(C(=O)CC#N)c(N)n(Cc2ccccc2)c1=O | -4.73
CCCc1nc(SCc2ccccn2)c2c(=O)n(C)c(=O)n(C)c2n1 | -59.1
CCOC(=O)c1ccc(P(=O)(c2ccccc2)c2ccccc2)cc1 | -18.2
CC1CCCC(C)N1CCCNC(=O)Cn1c(=O)c2cccn2c2cccnc21 (stereo not shown) | 2.77
COC(=O)c1c(C(=O)OC)c2n(c1C)CCS2 | 3.54
CCOc1ccc(NC(=O)C(CC)n2nc(C)c3c(C)n(-c4ccccc4)nc3c2=O)cc1 (stereo not shown) | -30.1
COc1ccc(N2CCN(C(=O)c3ccc(-n4nc(C)cc4C)cc3)CC2)cc1 | -19.4

SMILES | hERG current change (%, negative = inhibition) at 10uM [%]
CC(C)(C)c1cc(CN2CCN(CCO)CC2)cc(C(C)(C)C)c1O | -19
Cc1nc(CCNC(=O)c2cc(COc3ccc(F)cc3Cl)on2)sc1C | -22.4
Nc1nc(CN2CCN(c3ccccc3)CC2)nc(N2CCCc3ccccc32)n1 | -39.6
Cl.Clc1cccc(Nc2nc(N3CCOCC3)nc(N3CCOCC3)n2)c1 | 16.9
O=C(O)Cc1cccc2ccccc12 | 16.6
O=C(CCC1CCN(C(=O)c2ccco2)CC1)NCc1ccc(F)cc1 | -72.6
Cc1cccc2nc(CSc3nnc(N)s3)cn12 | -9.23
COc1ccc(N2CCN(C(=O)CC(NC(N)=O)c3cccc(Oc4ccccc4)c3)CC2)cc1 (stereo not shown) | -7.97
CCN(CC(=O)Nc1cc(Cl)ccc1C)C(=O)CCc1nc2ccccc2c(=O)[nH]1 | -67.3
COC(=O)c1c(C)oc(C)c1S(=O)(=O)N1CCCCC1 | 9.1
CCOc1ccccc1CN1C2CCC1CC(c1ccc(C)cc1)C2 (stereo not shown) | -60.9
COc1ccc(C(=O)N2CCCC(c3nc(-c4ccc(C)o4)no3)C2)cc1OC (stereo not shown) | -8.29
C=CCc1ccc(OCCOCCN(C)C)c(OC)c1.O=C(O)C(=O)O | -27.5
COc1ccc(N2CCN(Cc3nc(N)nc(N4CCCc5ccccc54)n3)CC2)cc1 | -27.9
O=C(CCC(=O)c1ccc(F)cc1)NC1CCCN(Cc2ccccc2F)C1 (stereo not shown) | -19.4
CCCCCn1nc(C)c(/C=N/NC(=O)c2ccoc2C)c1C | -43.8
Cc1ccc(C(=O)c2cc([N+](=O)[O-])ccc2N2CC(C)OC(C)C2)cc1 (stereo not shown) | -0.127
Cc1cc(O)cc(O)c1C=NCc1ccco1 | -8.53
CN1CCN(C(=O)c2cc3c(=O)n4ccccc4nc3s2)CC1 | -2.57
OCCOc1cccc(CN2CCC(CO)(CCOc3ccccc3)CC2)c1 | -51.3
COc1ccccc1NC(=O)CSc1nnc(-c2ccco2)n1Cc1ccco1 | -65.4
O=C(COC(=O)c1cc(-c2ccccc2)nc2ccccc12)Nc1ccc2c(c1)OCO2 | 10.7
Cc1ncc(CN2CCCC(C(=O)Nc3ccc(-c4cccc(F)c4)cc3)C2)s1 (stereo not shown) | 1.64

SMILES | hERG current change (%, negative = inhibition) at 10uM [%]
O=C(O)c1ccc(Oc2ccc(S(=O)(=O)c3ccc(C(=O)O)c(C(=O)O)c3)cc2)cc1 | 9.42
Cc1cccc(-c2nnc(SCC#N)n2C)c1 | 13.2
COc1ccc(S(=O)(=O)N2CCOCC2)cc1NC(=O)CSc1ncnc2ccccc12 | -50.4
CCOc1ccc(OCc2cccc(C(=O)N(CC)CC)c2)cc1 | -67.6
Cc1nn(C)c(C)c1NC(=O)c1cnn2c(C(F)F)cc(-c3ccccc3)nc12 | 40.4
CCN(CC)S(=O)(=O)c1ccc(N2CCOCC2)c(NC(=O)CC2OC(=O)c3ccccc32)c1 (stereo not shown) | -26
O=C(/C=C/c1ccccc1)OCC(=O)N1CCCC1 | 0.185
Cc1cccc(-n2c(Cc3ccccc3)nnc2SCc2ccc([N+](=O)[O-])cc2)c1 | -37.6
CC(=O)Nc1ccc(NC(=O)CSc2ccc3nnc(-c4cccnc4)n3n2)cc1 | 2.95
Cc1ccc(C(=O)NC(C(=O)NC2CCCC2)c2ccccc2)cc1 (stereo not shown) | 15
CCCCN(C(=O)c1ccco1)C1CCS(=O)(=O)C1 (stereo not shown) | 0.36
CCOC(=O)N1CCN(CC(O)COc2ccccc2C(C)CC)CC1.Cl (stereo not shown) | 0.934
O=C(OCCN=C1NS(=O)(=O)c2ccccc21)c1ccncc1 | -1.44
O=C(CN1CCC(n2nnc3cc(F)ccc32)CC1)NC1CC1 | -4.99
COc1ccc(CN2C(=O)C(C)S/C2=N/N=C/c2ccco2)cc1 (stereo not shown) | 6.37
COC(=O)C1=C(C(=O)OC)SC2(S1)C(C(=O)OC)=C(C(=O)OC)SC1=C2c2cc(C)ccc2NC1(C)C | 14.3
COc1ccc(CN2CCN(Cc3c[nH]c4ccccc34)CC2)cc1.O=C(O)C(=O)O | -67.5
Cc1ccccc1N1CC(C(=O)Nc2ccc(S(=O)(=O)N3CCCC3)cc2)CC1=O (stereo not shown) | 3.59
O=C(NNC(=O)c1ccccc1OCc1ccccc1Cl)c1csc(N2CCOCC2)n1 | 31
O=C(NCc1ccccn1)Nc1ccc(Cl)cc1 | 13.9
COc1cc(-c2nc3c[n+](CC(=O)c4ccccc4)ccc3n2C)cc(OC)c1OC.[Br-] | 0.461
COc1ccc(-n2c(SCC(=O)NCCCN3CCCC3=O)nnc2C(C)N2CCCCC2)cc1 (stereo not shown) | 43.4
CC(C)(C)NC(=O)c1ccc(COCC(F)(F)F)o1 | -4.16

SMILES | hERG current change (%, negative = inhibition) at 10uM [%]
O=C1c2ccccc2C(=O)C1(CO)c1ccc(OC(F)F)cc1 | 18.3
CCCC/C(O)=C1\C(=O)CC(C)(C)CC1=Nc1ccc(N)cc1 | -11.4
O=C1Nc2ccc([N+](=O)[O-])cc2OC1CCN1CCN(c2ccccc2)CC1 (stereo not shown) | -47.4
CCN(CC)S(=O)(=O)c1ccc(C)c(NC(=O)CNCCN(C(C)C)C(C)C)c1.O=C(O)C(=O)O | -75.5
CCOC(=O)c1c(NC(=O)C2C3C=CC(C3)C2C(=O)O)sc2c1CC(C)CC2 (stereo not shown) | 19.6
Nc1c(Cl)cc(-c2csc(N3CCCC3c3nc4cc(Cl)c(Cl)cc4n3CCCO)n2)cc1Cl (stereo not shown) | -2.8
O=C(CN(C(=O)c1csnn1)c1ccccc1)NCCc1ccccc1 | -15
COc1cc(C2=NOC(C(=O)Nc3ccc(C)cc3)C2)cc(OC)c1OC (stereo not shown) | -4.96
CCOC(=O)N1CCN(C(=O)c2cc3cc(C)ccc3[nH]2)CC1 | -7.43
Cl.O=C(OCCN1CCCCC1)c1cccc(Cl)c1 | -30.6
COc1ccccc1C1C(C#N)=C(N)Oc2c1c(-c1ccccc1)nn2-c1ccccc1 (stereo not shown) | 0.699
O=C(CNc1cccc(S(=O)(=O)N2CCCCCC2)c1)Nc1cccc([N+](=O)[O-])c1 | -71.9
Cc1ccc(-c2c[n+](CC(=O)N3c4ccccc4Sc4ccccc43)c3n2CCC3)cc1.[Cl-] | -49.1
Nc1nnc(SCC(=O)Nc2ccccc2N2CCOCC2)s1 | 3.88
COc1ccccc1-c1nc(C(=O)NCC2CCCO2)cc2c1[nH]c1ccccc12 (stereo not shown) | -29
CCOc1cccc(CN2CCC(CCC(=O)NC3CC3)CC2)c1O | -70.3
COc1ccc(N2CCN(C(=O)CN=C3NS(=O)(=O)C(c4ccc(C)cc4)=C3C)CC2)cc1 | -5.05
COc1ccc(OCc2cccc(C(=O)Nc3ccc(CN4CCCCC4)cc3)c2)cc1 | -72.8
O=C(Nc1ccc(S(=O)(=O)N2CCCCC2)cc1)c1ccc(=O)[nH]c1 | 7.49
C/C(=N\O)C1(C)N(O)C(C)(C)C(c2ccco2)=[N+]1[O-] (stereo not shown) | 22.2
COCCCNC(=S)Nc1cccc(S(=O)(=O)NC2=NCCC2)c1 | 36.7
Cc1ccc(OCCCCN2CCc3ccccc3C2)c(C)c1.Cl | -34.1
